# The entries come from a sample that favours hits as a whole.
# Dicer inh: inhibitors of Dicer pre-microRNA processing, primary screen, biochemical, cat-ELCCA, chemiluminescence | cat-ELCCA pre-miR-21 Dicer processing; hits give high values | AID 1347074, 2019 | 47,000 compounds, 6% hits | z-score at 25 µM | Endoribonuclease Dicer (Homo sapiens), Q9UPY3; in the data active = z-score above about 3, passing the limit was not always enough;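 also: plate controls were vehicle for no effect and no enzyme for full effect; higher signal means more uncleaved substrate so more Dicer inhibition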
# An asterisk follows results filed as active.
SMILES,Dicer inh
Nc1ncnc2c1ncn2CC(O)CO (centres undefined),6.8*
COC(=O)c1c(NC(=O)c2ccc(-c3ccccc3)cc2)sc2c1C(C(=O)OC)CC2 (centres undefined),2.8
CCOC(=O)c1ccc(NC(=S)NN)cc1,3.5*
CCC(C)N(C)C(=O)c1cc2ccccc2c(-c2ccccc2Cl)n1 (centres undefined),1.3
OCCCNCC(O)Cn1c2ccccc2c2ccccc21 (centres undefined),1.4
COc1ccc(C(=O)Oc2ccc3c(=O)c(Oc4ccccc4Br)coc3c2)cc1,1.4
Cc1ccc2oc(-c3cc(Br)ccc3O)c(O)c(=O)c2c1,5.3*
C=CCNC(=S)N1CCc2sccc2C1c1ccc(OC)cc1 (centres undefined),0.26
O=Cc1c(O)c2ccccc2c2ccccc12,0.77
COc1ccc(C2C3CCc4ccccc4C3=NN2CCOC(=O)C2CC2)cc1 (centres undefined),4.8*
O=C(CCSc1nnc(NC(=O)Cn2c(=O)oc3ccccc32)s1)Nc1ccccc1,2.6
Brc1ccc(-c2noc(CSc3nc4ccccc4[nH]3)n2)cc1,0.45
COC(=O)c1cc(C#N)c(=S)[nH]c1C(OC)OC,2.6
COC(=O)c1cc(OC)c(OC)cc1NC(C)=O,0.76
Cc1ccc(S(=O)(=O)N(C(=O)C(C)C)c2ccc3oc(=O)sc3c2)cc1,1.7
O=C1CC(c2cccs2)CC2=C1C(c1ccc(Cl)cc1)Nc1ccccc1N2 (centres undefined),65
Cn1ncc(NC(=O)O/N=C(\N)c2cc(C(F)(F)F)cc(C(F)(F)F)c2)c1-n1cccc1,-1
O=C(Nc1ccc2c(c1)OCCO2)Nc1nnc(C2CC2)s1,2.1
CC12CN3CC(C)(CN(C1)C3c1ccc(O)c(O)c1)C2=O (centres undefined),-0.39
CC1=CC(C)(C)N=C(Nc2nc(C)c3cc(C)cc(C)c3n2)N1,-0.43
O=C(O)CCCC(=O)Nc1cccc2cccnc12,0.9
COCCNS(=O)(=O)c1ccc(C)c(-c2nnc3c4ccccc4c(C)nn23)c1,1.4
C/C(N)=N\N(C)c1cccc(F)c1C#N,2
O=C(c1nn2c(c1Cl)NC(c1ccc(F)cc1)CC2C(F)(F)F)N1CCCCC1 (centres undefined),8.8
Cc1cc(Oc2ccnc3cc(Cl)ccc23)cc(C)c1Cl,-0.76
SMILES,Dicer inh
CCOC(=O)c1c(CN2CCOCC2)oc2ccc(OC)cc12,3.5*
COC(=O)c1c(C)oc2ccc(OC(=O)N3CCOCC3)cc12,5.7*
C/C(=N\NC(=S)NCC(C)(C)C)c1cc(F)cc(F)c1O,-2.4
C=CCn1c2ccccc2c2nnc(SCC(=O)Nc3c(C)n(C)n(-c4ccccc4)c3=O)nc21,0.96
O=c1[nH]c(SCc2c(Cl)cccc2Cl)nc2ccnn12,1.6
Fc1ccc(Nc2nc(-c3cccnc3)nc3ccccc23)cc1F,2.1
CCOC(=O)c1sc(SCC(=O)c2ccc(Cl)cc2Cl)nc1C,-3.8
COc1cc(/C=N/NC(=S)NC2CC3C=CC2C3)ccc1C (centres undefined),2.5
CCOC(=O)c1c(NC(=O)c2cccs2)sc2c1CCCC2,-1.1
Nc1ccc2oc(-c3ccccc3)nc2c1,0.65
CCOC(=O)C1=C(C)NC2=C(C(=O)c3ccccc32)C1c1ccc2c(c1)OCO2 (centres undefined),0.02
O=C(CSc1nc(-c2ccccc2)cn1-c1ccccc1)NC(=O)Nc1ccccc1,3.4*
Cc1ccc(S(=O)(=O)Nc2ccc(O)c3ncccc23)cc1,15*
Cc1ccc(-c2cc(-c3ccccc3)c(C#N)c(N)n2)cc1,-0.15
COC(=O)c1sc(-c2ccc(Cl)cc2)cc1NC(=O)c1cccnc1Oc1ccccc1,1.9
Cc1ccc(S(=O)(=O)n2nc(-c3ccc(Cl)cc3)nc2NCc2ccco2)cc1,3.4*
CC1(C)c2ccccc2N2CCC(=O)NC21/C=C/c1cccs1 (centres undefined),-0.44
COc1ccc(OC)c(C2Nc3c(C)cccc3-c3cc(C)nn32)c1 (centres undefined),-1.3
COc1ccc(Oc2coc3cc(OC(=O)c4ccc(F)cc4)ccc3c2=O)cc1,0.4
CC1CC(NC(=S)NCc2csc3ccccc23)CC(C)(C)C1 (centres undefined),-1
CCC(C)N1C(=O)N(C)C2NC(=O)NC21 (centres undefined),1.9
Brc1cccc(C2Nc3cccc4cccc(c34)N2)c1,5.2*
O=C(O)CCCC(=O)Nc1ccn(-c2ccccc2)n1,0.09
Cc1occc1C(=O)C(C#N)=C1SCCCS1,0.37
CCOC(=O)CCc1nc2ccccc2[nH]1,0.58
SMILES,Dicer inh
CCCCCCCCC1CCCC1N (centres undefined),-0.11
COC(=O)C1=C(C)NC2=C(C(=O)CCC2)C1c1ccc(OC)cc1 (centres undefined),0.7
COC(=O)c1cc(=O)c2cc(NC(=O)c3ccc(OC(F)(F)F)cc3)ccc2[nH]1,-0.94
Cc1cccc(-n2ncc3c2ncn2nc(-c4ccccc4Cl)nc32)c1,-0.62
NCc1ccccc1CC(=O)N[C@@H]1C(=O)N2C(C(=O)O)=C(CSc3nnnn3CC(=O)O)CS[C@H]12,-0.31
Cn1c(C(=O)N/N=C/c2ccccc2Cl)cnc1SCc1ccc(Cl)cc1,0.03
CCOC(=O)c1c(-c2ccccc2)c2oc3ccccc3c2[nH]c1=O,3.1*
COc1ccc(C(=O)CC(Sc2ccc(Cl)cc2)c2ccccc2)cc1 (centres undefined),-2.2
CC(=O)n1nc(C)c(Sc2nnnn2-c2ccccc2)c1C,-1.2
O=[N+]([O-])c1cnc(Sc2nccc(-c3cccnc3)n2)s1,0.63
O=C1CC(c2ccccc2)CC2=C1C(c1cccs1)Nc1ccccc1N2 (centres undefined),-0.49
Cc1c(C#N)c(SCc2ccc(Cl)cc2)nc2ccccc12,-0.77
CN(C)c1nc2n(c(=O)n1)CCS2,0.73
CCn1c(SCC(=O)c2c[nH]c3ccccc23)nnc1-c1ccco1,3.4*
CC(C)CCn1c(NCc2ccco2)nc2c1c(=O)[nH]c(=O)n2C,3.6*
Clc1ccc(CN2CCN(C3CCCC3)CC2)cc1,1.1
CCOC(=O)c1c[nH]c2c(C)cc(C)cc2c1=O,-0.88
Cc1ccc(Nc2nc(C)nc(N)c2S(=O)(=O)c2ccccc2)cc1,-0.24
O=C1C(SCCO)=C(SCCO)C(=O)c2ccccc21,-1.7

# Screens (PubChem BioAssay)
